# Source: PubChem (Broad Institute)
# F508del corr: correctors of CFTR F508del function in bronchial epithelial cells | CFBE cells, YFP halide quenching; stimulated with forskolin plus potentiator P3; % fluorescence drop versus neutral controls | activity (quench increase), % at 7.58 µM | 350,000 compounds, 0.36% hits | AID 720511;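 active means mean added fluorescence quench of at least 8% versus neutral control, with both replicates also reaching 8%; inconclusive means only one of the mean or replicate conditions met; inactive means mean below 8% and not both replicates reaching 8%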;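 further: cells transiently co-express mutant CFTR-F508del with the halide-sensitive YFP; corrector assay measuring rescue of mutant channel to the surface after 24 h compound exposure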
# MITF TRPM1 HTS: increases MITF-driven TRPM1 promoter luciferase signal; SK-MEL-5 TRPM1-promoter luciferase, 24 h; % of positive control, neutral wells = 0; activation, % at 12.5 µM; 300,000 compounds, 0.75% hits;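 active means mean activation of at least 80% with every replicate also reaching 80%; inconclusive means mean reaches 80% but some replicate falls short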
# Wnt bcat act: activators of Wnt/beta-catenin signaling. Wnt/beta-catenin reporter cell assay, activator, plate reader. activation, % at 9.35 µM. 300,000 compounds, 1.2% hits. AID 743398; in the data active means activation above about 30%, passing the limit was not always enough; inconclusive means no clear call, values can overlap the other calls
# GSIS activator: primary screen for activators of insulin secretion dependent on glucose, INS-1E cells, GLuc reporter luminescence. AID 743287. activation, % at 16.6 µM. 370,000 compounds, 0.61% hits. INS-1E GLuc reporter insulin secretion, 2-3 h;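 active means lowest replicate activation of at least 40%, so every replicate reaches that level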
# Env fusion inh: inhibitors of HIV Env-mediated cell fusion. 360,000 compounds, 1.1% hits. inhibition, % at 12.3 µM. HeLa-JRFL Env/CEM21 cell fusion, luciferase;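 active means mean replicate inhibition score of at least 50 and every replicate individually at or above 50; inconclusive means only one of the two criteria met; inactive means mean below 50 and not all replicates reaching 50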
# Hits are given with their value; . = inactive; ? = inconclusive; / = not tested or not shown; [ ] = dose if it differs, or a comment. Hits are enriched below; roughly 2.7% of the tested compounds scored in any of these assays.
SMILES,F508del corr,MITF TRPM1 HTS,Wnt bcat act,GSIS activator,Env fusion inh
Cc1cccc(C)c1N=Nc1c(C)cc(O)cc1C,.,/,.,571,.
C[C@H](CO)N1C[C@H](C)[C@@H](CN(C)C(=O)Nc2ccc(N3CCCCC3)cc2)OCc2cn(nn2)CCCC1=O,.,/,/,.,/
CCNC(=O)C[C@H]1CC[C@H]2[C@@H](COc3ccc(NC(=O)c4cccc(C#N)c4)cc3C(=O)N2C)O1,/,/,/,.,/
CC1(C(=O)NCc2ccccc2)CN(S(C)(=O)=O)CC(=O)N1C1CC1 (stereo unspecified),.,/,.,65,.
CN(C)C(=O)c1ccc(-c2ccc3c(c2)[C@@H]2[C@@H](CCN2C(=O)C2CCCCC2)[C@@H](CO)N3C)cc1,.,/,/,.,/
CCc1nnc(NC(=O)CSc2ncnc3c2cnn3-c2ccc(OC)cc2)s1,/,.,38,.,.
O=C(NCCc1ccccc1F)c1ccc2c(c1)OCCO2,.,.,.,.,76
COC(=O)C1CCc2c(ccc3c2CCCC3)C1=O (stereo unspecified),.,101,.,.,.
COc1cccc(-c2nnn(CC(C)=O)n2)c1,/,82,/,.,/
O=C(NCc1ccc(F)cc1)[C@@H]1[C@@H](CO)[C@@H]2Cn3c(cccc3=O)[C@H]1N2,.,/,/,.,/
O=C(N[C@H]1CC[C@H](CCNC(=O)C2CCOCC2)O[C@@H]1CO)c1ccncc1,.,/,/,.,.
C[C@H]1CN([C@@H](C)CO)C(=O)Cc2cc(NS(=O)(=O)c3cn(C)cn3)ccc2O[C@H]1CN(C)S(=O)(=O)c1ccc(F)cc1,.,/,/,.,.
CCOc1cc(/C=C2/NC(=S)NC2=O)ccc1OCc1ccc([N+](=O)[O-])cc1,/,.,/,58,/
CN1CCN(C(=O)C[C@H]2CC[C@@H]3[C@H](COC[C@@H](O)CN3Cc3cccc(F)c3)O2)CC1,.,/,/,.,.
O=C(Nc1nc(-c2ccc3c(c2)OCO3)cs1)C1CC1,.,93,.,.,.
COc1ccc(N=C2SC(CC(=O)Nc3ccccc3)C(=O)N2Cc2ccco2)cc1 (stereo unspecified),/,.,44,.,.
COc1ccccc1N1CCN(c2ccc(N3C(=O)CCC3=O)cc2[N+](=O)[O-])CC1,.,.,.,.,.
CCN(CC(=O)Nc1c(F)cccc1F)C(=O)CNC(=O)c1ccc2ccccc2c1,.,.,.,/,.
Cc1cnc2c(N)cc(C)c(C)c2c1,.,/,.,/,77
O=C(C[C@H]1CC[C@H]2[C@@H](COC[C@H](O)CN2Cc2ccc(Cl)cc2)O1)NCCc1ccccc1,.,/,/,.,.
COc1ccc(S(=O)(=O)Nc2ccc3c(c2)CC(=O)N([C@H](C)CO)C[C@H](C)[C@H](CN(C)S(=O)(=O)c2ccc(Cl)cc2)O3)cc1,.,/,/,.,73[16.7 µM]
O=C(Nc1nccs1)c1cc(N2CCOCC2)nc2ccccc12,/,.,/,46,/
C[C@H]1CN([C@@H](C)CO)C(=O)c2cc(NS(=O)(=O)c3cn(C)cn3)ccc2O[C@H]1CN(C)C(=O)NC1CCCCC1,.,/,/,.,/
C[C@H](CO)N1C[C@H](C)[C@@H](CN(C)C(=O)NC2CCCCC2)OCCCC[C@H](C)Oc2ccc(NC(=O)CCCN(C)C)cc2C1=O,.,/,/,.,.
O=C(COc1ccccc1Cl)Nc1ccc2c(c1)OCO2,.,121.1,.,.,.
SMILES,F508del corr,MITF TRPM1 HTS,Wnt bcat act,GSIS activator,Env fusion inh
COCCNC(=O)c1ccc(N(C)S(=O)(=O)c2ccc(OC)c(OC)c2)cc1,/,.,.,44,/
CCCOc1ccc(/C=N/Nc2cccc([N+](=O)[O-])c2)c(O)c1,/,84,/,.,.
CCCc1cn(CC[C@H]2CC[C@H](NC(=O)CCN3CCCCC3)[C@H](CO)O2)nn1,.,/,/,.,.
Cc1cc(=O)n2cc(-c3ccccc3)nc2[nH]1,/,/,/,/,.
C[C@@H]1CCCCO[C@@H](CN(C)C(=O)Nc2ccccc2)[C@H](C)CN([C@@H](C)CO)C(=O)c2cc(N(C)C)ccc2O1,.,/,/,.,.
Cc1nn(Cc2ccccc2Cl)c(Cl)c1C(=O)NCCc1ccccc1,.,.,47.1,.,.
COc1cc2c(cc1OC)C(c1c(Cl)cccc1Cl)=NCC2,.,/,.,.,60
COc1n[nH]c(C(=O)NCc2ccccc2)c1[N+](=O)[O-],.,.,.,.,.
CC(=O)c1ccc(NC(=O)Nc2ccc([N+](=O)[O-])cc2)cc1,.,.,.,.,.
